Test results as given in PubChem BioAssay AID2330 (Broad Institute, 2010).
In all, about 37,000 compounds went through this assay and about 2,800 (7.6%) were called active. Inconclusive results (about 1%) are left out. The sample as a whole holds a higher share of actives than the screen did. Unmarked numbers belong to inactive results. No stated cut-off is given here; in the data, active means inhibition above about 80%; inconclusive means no clear call, values can overlap the other calls; inactive means below that.

Experiment: NOMO-1 AML cell viability reduction, primary screen, STK33 inhibitor project, CellTiter-Glo luminescence (AID 2330)
Conditions: NOMO-1 AML viability, 72 h, hits give high values, concentration not given here

Q: With `C[C@H]1CN([C@@H](C)CO)C(=O)c2cccc(NC(=O)Nc3ccc(C(F)(F)F)cc3)c2O[C@H]1CN(C)S(=O)(=O)c1ccccc1` as the compound, how does the inhibition read?
A: 54.4%

Q: Which inhibition does the source give for `C[C@@H]1CN([C@@H](C)CO)C(=O)c2cc(NC(=O)Nc3cccc4ccccc34)ccc2O[C@H]1CN(C)Cc1ccc(Cl)c(Cl)c1` here?
A: 94% (active)

Q: For `O=C(Cn1cnc([N+](=O)[O-])n1)Nc1c(Cl)cccc1Cl`, which inhibition is on record?
A: -1.21%

Q: With `COc1ccc(CCCOC(Cn2ccnc2)c2ccc(OC)cc2)cc1` (centres undefined) as the compound, how does the inhibition read?
A: 114% (active)

Q: Which inhibition does the source give for `Cc1ccc(S(=O)(=O)Nc2ccc3c(c2)C(=O)N([C@H](C)CO)C[C@H](C)[C@H](CN(C)Cc2ccc(C(=O)Nc4ccccc4N)cc2)OCCCC[C@@H](C)O3)cc1` here?
A: 127% (active)

Q: With `O=[N+]([O-])c1cccc(NC(=S)Nc2nn(Cc3ccc(Cl)cc3Cl)cc2Cl)c1` as the compound, how does the inhibition read?
A: 111% (active)

Q: With `C[C@@H]1CN([C@@H](C)CO)C(=O)c2cc(NC(=O)c3ccncc3)ccc2O[C@@H]1CN(C)Cc1ccncc1` as the compound, how does the inhibition read?
A: -12.5%

Q: With `Cc1ccc(S(=O)(=O)Nc2ccc3c(c2)C(=O)N([C@H](C)CO)C[C@H](C)[C@H](CN(C)Cc2ccccc2)OCCCC[C@@H](C)O3)cc1` as the compound, how does the inhibition read?
A: 45.3%

Q: For `O=C(/C=C/c1ccccc1)NCCCCNCCCNC(=O)/C=C/c1ccccc1`, which inhibition is on record?
A: 11.1%

Q: For `COc1ccc(CN(C)C[C@@H]2Oc3ccc(NC(=O)Nc4ccc(OC)cc4)cc3CC(=O)N([C@H](C)CO)C[C@H]2C)cc1`, which inhibition is on record?
A: 22%

Q: For `COC(=O)c1ccc(NC(=O)CN(c2ccc(C)c(Cl)c2)S(C)(=O)=O)cc1`, which inhibition is on record?
A: -3.13%

Q: With `C[C@@H]1CN([C@H](C)CO)C(=O)Cc2cc(NC(=O)Nc3ccc(C(F)(F)F)cc3)ccc2O[C@H]1CN(C)Cc1ccc(-c2ccccc2)cc1` as the compound, how does the inhibition read?
A: 128% (active)

Q: With `Cc1ccc(S(=O)(=O)Nc2ccc3c(c2)C(=O)N([C@@H](C)CO)C[C@H](C)[C@H](CN(C)C(=O)Nc2ccc(C(F)(F)F)cc2)O3)cc1` as the compound, how does the inhibition read?
A: 4.18%

Q: With `COc1ccc(N(Cc2cc3ccccc3[nH]c2=O)C(=O)c2cccc(OC)c2)cc1` as the compound, how does the inhibition read?
A: -11%

Q: For `CC(C)NC(=O)N(C)C[C@@H]1Oc2ccc(NS(=O)(=O)c3cn(C)cn3)cc2C(=O)N([C@@H](C)CO)C[C@@H]1C`, which inhibition is on record?
A: 18.9%

Q: With `C=CC1(C)C=C2CCC3C(C)(C)C(O[C@@H]4O[C@@H](CO)[C@H](O)[C@H]4O)CCC3(C)C2CC1O[C@@H]1O[C@H](C)[C@@H](OC)[C@H](O)[C@H]1O` (some centres undefined) as the compound, how does the inhibition read?
A: 14%

Q: For `COc1ccc(NC(=O)N(C)C[C@H]2Oc3ccc(NC(=O)NC(C)C)cc3CC(=O)N([C@H](C)CO)C[C@H]2C)cc1`, which inhibition is on record?
A: 3.6%

Q: Which inhibition does the source give for `C[C@H]1CN([C@@H](C)CO)C(=O)c2cccc(NC(=O)NC3CCCCC3)c2O[C@H]1CN(C)CC1CCCCC1` here?
A: 15.4%

Q: For `COc1ccc(S(=O)(=O)Nc2ccc3c(c2)C(=O)N([C@@H](C)CO)C[C@H](C)[C@H](CN(C)Cc2ccc(C(F)(F)F)cc2)O3)cc1`, which inhibition is on record?
A: 50.5%

Q: For `COC(=O)c1cc(NC(=O)Cc2ccccc2[N+](=O)[O-])ccc1Cl`, which inhibition is on record?
A: 62.9%

Q: Which inhibition does the source give for `COc1ccc(CN(C)C[C@H]2Oc3c(NC(=O)NC4CCCCC4)cccc3C(=O)N([C@@H](C)CO)C[C@@H]2C)cc1` here?
A: 48.8%

Q: Which inhibition does the source give for `O=C(CSc1nnc2ccc3ccccc3n12)Nc1ccc2c(c1)OCCO2` here?
A: 12.1%

Q: Which inhibition does the source give for `O=C(Nc1ccccc1)Nc1cc(C2CC2)nn1-c1ccccc1` here?
A: 16.4%

Q: For `O=C(CC1SC(=NC2CC3C=CC2C3)NC1=O)Nc1ccccc1Cl` (centres undefined), which inhibition is on record?
A: 8.48%

Q: With `CC(C)c1ccc(OCC(O)Cn2cnc3ccccc32)cc1` (centres undefined) as the compound, how does the inhibition read?
A: 52%

Q: Which inhibition does the source give for `COc1ccc(NC(=O)Nc2ccc3c(c2)C(=O)N([C@@H](C)CO)C[C@H](C)[C@@H](CN(C)C(=O)NC2CCCCC2)O3)cc1` here?
A: -2.68%

Q: For `C[C@@H]1CN([C@@H](C)CO)C(=O)c2cccc(NC(=O)CCCCCC(=O)Nc3ccccc3N)c2O[C@H]1CN(C)C(=O)Nc1cccc2ccccc12`, which inhibition is on record?
A: 10.8%

Q: Which inhibition does the source give for `COc1ccc(CN(C)C[C@H]2Oc3c(NC(=O)C4CCCCC4)cccc3C(=O)N([C@@H](C)CO)C[C@H]2C)cc1` here?
A: 2.14%

Q: Which inhibition does the source give for `COc1ccc(CN(C)C[C@@H]2Oc3ccc(NC(=O)Nc4cccc5ccccc45)cc3C(=O)N([C@H](C)CO)C[C@H]2C)cc1` here?
A: -6.53%

Q: Which inhibition does the source give for `C[C@H](CO)N1C[C@H](C)[C@H](CN(C)S(=O)(=O)c2ccccc2)Oc2c(NC(=O)CCCCCC(=O)Nc3ccccc3N)cccc2C1=O` here?
A: 68.1%

Q: For `CC(=O)Nc1ccc(S(=O)(=O)N2CCCC2C(=O)O)cc1` (centres undefined), which inhibition is on record?
A: 27.5%

Q: For `C[C@H]1CN([C@@H](C)CO)C(=O)c2cc(NS(=O)(=O)c3ccccc3)ccc2O[C@@H]1CN(C)C(=O)NC1CCCCC1`, which inhibition is on record?
A: 13.9%

Q: With `C[C@@H]1CN([C@H](C)CO)C(=O)Cc2cc(NC(=O)C3CCCCC3)ccc2O[C@@H]1CN(C)Cc1ccc(C(F)(F)F)cc1` as the compound, how does the inhibition read?
A: 101% (active)

Q: For `N#Cc1c(SCC(=O)Nc2ccc(F)cc2Cl)nc2c(c1C(F)(F)F)CCCCC2`, which inhibition is on record?
A: 24.5%

Q: For `O=C(Nc1ccc(C23CC4CC(CC(C4)C2)C3)cc1)c1cccs1`, which inhibition is on record?
A: 1.68%

Q: Which inhibition does the source give for `c1ccc(-n2c(SCc3nc4ccccc4s3)nnc2-c2ccncc2)cc1` here?
A: 37.8%

Q: With `CC[C@]1(O)C[C@@H]2CN(CCc3c([nH]c4ccccc34)[C@@](C(=O)OC)(c3cc4c(cc3OC)N(C)[C@H]3[C@@](O)(C(=O)OC)[C@H](OC(C)=O)[C@]5(CC)C=CCN6CC[C@]43[C@@H]65)C2)C1` as the compound, how does the inhibition read?
A: 112% (active)

Q: For `C=C1C(=O)O[C@H]2C3=C(C)C[C@H](OC(C)=O)C[C@]3(C)CC[C@@H]12`, which inhibition is on record?
A: 122% (active)

Q: For `COC(=O)C1=C[C@H](O[C@@H]2O[C@H](CO)[C@@H](O)[C@H](O)[C@H]2O)C[C@H]2[C@]3(C)C[C@@H](c4ccoc4)OC(=O)[C@H]3CC[C@@]12C`, which inhibition is on record?
A: 22.8%

Q: With `C[C@@H]1CN([C@H](C)CO)C(=O)c2cccc(NC(=O)C3CCOCC3)c2O[C@H]1CN(C)S(=O)(=O)c1ccc(Cl)cc1` as the compound, how does the inhibition read?
A: 7.24%

Q: Which inhibition does the source give for `Cc1noc(C)c1S(=O)(=O)Nc1ccc2c(c1)C(=O)N([C@@H](C)CO)C[C@@H](C)[C@H](CN(C)Cc1ccc(-c3ccccc3)cc1)O2` here?
A: 20.3%

Q: With `Cc1ccc2nc(-c3ccncc3)cc(C(=O)NCc3ccccn3)c2c1` as the compound, how does the inhibition read?
A: 53.9%

Q: With `COc1ccc(NC(=O)N(C)C[C@@H]2OCCCC[C@@H](C)Oc3ccc(NS(=O)(=O)c4c(C)noc4C)cc3C(=O)N([C@H](C)CO)C[C@@H]2C)cc1` as the compound, how does the inhibition read?
A: 7.62%

Q: For `C[C@@H]1CN([C@H](C)CO)C(=O)Cc2cc(NC(=O)Nc3ccc4c(c3)OCO4)ccc2O[C@@H]1CN(C)Cc1ccc(C(=O)Nc2ccccc2N)cc1`, which inhibition is on record?
A: 96.7% (active)

Q: Which inhibition does the source give for `Cc1cc(C(=O)Nc2cccc3c2O[C@@H](CN(C)Cc2ccncc2)[C@@H](C)CN([C@@H](C)CO)C3=O)n(C)n1` here?
A: 19.4%

Q: Which inhibition does the source give for `O=C(O)CCSc1nnc2c(n1)[nH]c1ccccc12` here?
A: 16.8%

Q: With `COc1ccc(S(=O)(=O)Nc2ccc3c(c2)CC(=O)N([C@H](C)CO)C[C@@H](C)[C@@H](CN(C)C(=O)Nc2cccc4ccccc24)O3)cc1` as the compound, how does the inhibition read?
A: -1.33%

Q: Which inhibition does the source give for `C[C@@H]1CN([C@H](C)CO)C(=O)c2cccc(NC(=O)NC3CCCCC3)c2O[C@H]1CN(C)Cc1ccc(C(F)(F)F)cc1` here?
A: 101% (active)

Q: For `C[C@@H]1CN([C@H](C)CO)C(=O)Cc2cc(NC(=O)Nc3ccc(F)cc3)ccc2O[C@@H]1CN(C)Cc1ccc2c(c1)OCO2`, which inhibition is on record?
A: 31%

Q: For `CCOC(=O)c1c(NC(=O)Cn2nc([N+](=O)[O-])c(Br)c2C)sc2c1CCCC2`, which inhibition is on record?
A: 41.4%

Q: For `Cc1ccccc1NC(=O)CSc1nnc(-c2ccc([N+](=O)[O-])cc2)n1C`, which inhibition is on record?
A: -7.25%

Q: With `COc1ccc(S(=O)(=O)N(C)C[C@@H]2Oc3ccc(NC(=O)Cc4cn(C)c5ccccc45)cc3C(=O)N([C@H](C)CO)C[C@H]2C)cc1` as the compound, how does the inhibition read?
A: 3.23%

Q: For `COc1ccc(NC(=O)Nc2ccc3c(c2)CC(=O)N([C@H](C)CO)C[C@H](C)[C@H](CN(C)Cc2ccncc2)O3)cc1`, which inhibition is on record?
A: -3.73%

Q: Which inhibition does the source give for `COC(=O)c1cc(C)sc1NC(=S)Nc1ncn(Cc2ccc(F)cc2Cl)n1` here?
A: 109% (active)

Q: For `COC(=O)C(C)N(C(=O)c1ccccc1[N+](=O)[O-])c1c(C)cccc1C` (centres undefined), which inhibition is on record?
A: 3.25%

Q: For `CS(=O)(=O)N(CC(=O)Nc1ccc(F)c(F)c1)c1ccccc1F`, which inhibition is on record?
A: -8.09%

Q: With `Cc1ccc([N+](=O)[O-])cc1NC(=O)CSC1=NCCS1` as the compound, how does the inhibition read?
A: 21.4%

Q: Which inhibition does the source give for `O=C(c1cc([N+](=O)[O-])ccc1NCc1cccnc1)N1CCOCC1` here?
A: -0.79%

Q: With `C[C@@H]1CN([C@@H](C)CO)C(=O)c2cccc(NC(=O)Nc3ccc(F)cc3)c2O[C@H]1CN(C)C(=O)Nc1ccc(F)cc1` as the compound, how does the inhibition read?
A: -5.44%

Q: For `N#Cc1c(SCC(=O)Nc2ccccc2)ncc2cc3ccccc3nc12`, which inhibition is on record?
A: 110% (active)

Q: With `CCn1c(SCC(=O)c2ccc(OC)cc2)nnc1-c1ccc(Cl)cc1Cl` as the compound, how does the inhibition read?
A: -7.21%

Q: Which inhibition does the source give for `C[C@@H]1CN([C@H](C)CO)C(=O)Cc2cc(NC(=O)Nc3cccc4ccccc34)ccc2O[C@@H]1CN(C)Cc1ccc(C(F)(F)F)cc1` here?
A: 105% (active)

Q: Which inhibition does the source give for `C[C@@H]1CN([C@@H](C)CO)C(=O)c2cccc(NS(=O)(=O)c3cccs3)c2O[C@H]1CN(C)Cc1ccncc1` here?
A: -14.5%

Q: Which inhibition does the source give for `C[C@@H]1CN([C@H](C)CO)C(=O)c2cc(NC(=O)Cn3cnnn3)ccc2O[C@@H]1CN(C)Cc1ccc(C(F)(F)F)cc1` here?
A: 21.9%

Q: With `COc1ccc(CN(C)C[C@H]2Oc3ccc(NS(=O)(=O)c4ccc(Cl)cc4)cc3CC(=O)N([C@@H](C)CO)C[C@H]2C)cc1` as the compound, how does the inhibition read?
A: 40.8%

Q: Which inhibition does the source give for `C[C@H](CO)N1C[C@H](C)[C@H](CN(C)Cc2ccc(C(=O)Nc3ccccc3N)cc2)Oc2ccc(NS(C)(=O)=O)cc2C1=O` here?
A: 50.3%

Q: With `C[C@H](CO)N1C[C@H](C)[C@H](CN(C)Cc2ccc(-c3ccccc3)cc2)Oc2ccc(NS(=O)(=O)c3ccccc3)cc2C1=O` as the compound, how does the inhibition read?
A: 93.2% (active)

Q: Which inhibition does the source give for `C[C@H]1CN([C@@H](C)CO)C(=O)Cc2cc(NC(=O)Cc3cn(C)c4ccccc34)ccc2O[C@@H]1CN(C)Cc1ccccc1` here?
A: 32.3%

Q: For `C[C@H]1CN([C@@H](C)CO)C(=O)c2cccc(NC(=O)Nc3ccccc3)c2O[C@@H]1CN(C)S(C)(=O)=O`, which inhibition is on record?
A: -0.709%
